Records with an inconclusive call do not appear. Calls of active or inactive are those of the source. Calls follow the shape of the dose curve; as a rule, active = well fitted curve in the direction sought with a large enough effect; inconclusive = small, poorly fitted or top-dose-only effect, or another doubt; inactive = no such curve, though single readings can be large; an effect the other way counts as inactive or inconclusive.
Key:
MCC-13 = assay: qHTS assay to identify novel small-molecules to repurpose for Merkel cell carcinoma treatment (AID 1296009); settings: MCC and control cell lines, CellTiter-Glo viability, 72 h; series mostly up to 46 µM; also: nearly all actives have a fitted effect of over 60% in size
Method in brief: (§1)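 72 hr, 37 degree celsius; NPC 8-pt / MIPE 11-pt dose response; compound pinned in DMSO; CellTiter-Glo, 10 min RT, luminescence; normalized to no-cell and DMSO controls.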

MCC-26 = assay: as above; settings: MCC and control cell lines, CellTiter-Glo viability, 72 h; series mostly up to 46 µM
Method in brief: as §1

MKL-1 = assay: as above; settings: MCC and control cell lines, CellTiter-Glo viability, 72 h; series mostly up to 46 µM
Method in brief: as §1

MKL-2 = assay: as above; settings: MCC and control cell lines, CellTiter-Glo viability, 72 h; series mostly up to 46 µM
Method in brief: as §1

NIH3T3 = assay: as above; settings: MCC and control cell lines, CellTiter-Glo viability, 72 h; at 44.8 µM (top of the series) unless noted
Method in brief: as §1

UISO = assay: as above; settings: MCC and control cell lines, CellTiter-Glo viability, 72 h; series mostly up to 46 µM
Method in brief: as §1

WaGa = assay: as above; settings: MCC and control cell lines, CellTiter-Glo viability, 72 h; series mostly up to 46 µM
Method in brief: as §1

C33A = assay: Primary qHTS to identify gynecologic anti-cancer compounds using libraries of approved drugs and bioactive compounds (AID 1345084); settings: Gynecologic cancer cell panel viability, ATPlite luminescence, 48 h; series mostly up to 57.5 µM; also: nearly all actives have a fitted effect of over 55% in size
Method in brief: (§2)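 Luminescence from the ATPlite ATP-monitoring reagent indicates viable cell number; lower signal means cytotoxicity. Cells received compound 16 h after seeding and were exposed for 48 h across five concentrations.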

CAOV3 = assay: as above; settings: Gynecologic cancer cell panel viability, ATPlite luminescence, 48 h; series mostly up to 57.5 µM
Method in brief: as §2

CASKI = assay: as above; settings: Gynecologic cancer cell panel viability, ATPlite luminescence, 48 h; series mostly up to 57.5 µM
Method in brief: as §2

Es-2 = assay: as above; settings: Gynecologic cancer cell panel viability, ATPlite luminescence, 48 h; series mostly up to 57.5 µM
Method in brief: as §2

HeLa = assay: as above; settings: Gynecologic cancer cell panel viability, ATPlite luminescence, 48 h; series mostly up to 57.5 µM
Method in brief: as §2

Hek293T [1] = assay: as above; settings: Gynecologic cancer cell panel viability, ATPlite luminescence, 48 h, control line for the selectivity index; series mostly up to 57.5 µM
Method in brief: as §2

JEG-3 = assay: as above; settings: Gynecologic cancer cell panel viability, ATPlite luminescence, 48 h; series mostly up to 57.5 µM
Method in brief: as §2

OV90 = assay: as above; settings: Gynecologic cancer cell panel viability, ATPlite luminescence, 48 h; series mostly up to 57.5 µM
Method in brief: as §2

PA-1 = assay: as above; settings: Gynecologic cancer cell panel viability, ATPlite luminescence, 48 h; series mostly up to 57.5 µM
Method in brief: as §2

SKOV3 = assay: as above; settings: Gynecologic cancer cell panel viability, ATPlite luminescence, 48 h; series mostly up to 57.5 µM
Method in brief: as §2

Tov-21-G = assay: as above; settings: Gynecologic cancer cell panel viability, ATPlite luminescence, 48 h; series mostly up to 57.5 µM
Method in brief: as §2

Tov112D = assay: as above; settings: Gynecologic cancer cell panel viability, ATPlite luminescence, 48 h; series mostly up to 57.5 µM
Method in brief: as §2

HEK293T [2] = assay: qHTS assay to identify novel small-molecules to repurpose for Merkel cell carcinoma treatment (AID 1296009); settings: MCC and control cell lines, CellTiter-Glo viability, 72 h; at 44.8 µM (top of the series) unless noted; also: nearly all actives have a fitted effect of over 60% in size
Method in brief: as §1

Measured: Potency

Cc1c(C(=O)NCCO)[n+](=O)c2ccccc2n1[O-]
not listed: HEK293T [2]
inactive: all other assays above

C[N+](C)(C)CC(O)CC(=O)[O-] (stereo not drawn)
not listed: HEK293T [2]
inactive: all other assays above

O=C(O)c1cc(=O)c2ccccc2o1
not listed: HEK293T [2]
inactive: all other assays above

CC(C)=CCC[C@@](C)(O)[C@H]1CC=C(C)CC1
not listed: NIH3T3 | CAOV3 | HeLa
inactive: all other assays above

COc1ccccc1OCC(O)CO (stereo not drawn)
not listed: HEK293T [2]
inactive: all other assays above

COc1ccc(O)cc1
not listed: MCC-26 | MKL-2 | NIH3T3
inactive: all other assays above

NC(=O)NC1NC(=O)NC1=O (stereo not drawn)
not listed: HEK293T [2]
inactive: all other assays above

CCCCCC(N)=O
not listed: HEK293T [2]
inactive: all other assays above

O=C(O)CNC(=O)c1ccccc1I
not listed: SKOV3 | HEK293T [2]
inactive: all other assays above

O=C(O)Cn1c(C(=O)Nc2nc(-c3ccccc3Cl)cs2)cc2ccccc21
not listed: SKOV3 | HEK293T [2]
inactive: all other assays above

CCCCC1(COC(=O)CCC(=O)O)C(=O)N(c2ccccc2)N(c2ccccc2)C1=O
not listed: HEK293T [2]
inactive: all other assays above

O=C(O)c1ccc[n+]([O-])c1
not listed: HEK293T [2]
inactive: all other assays above

O=C1c2ccccc2S(=O)(=O)N1CCCCN1CCN(c2ncccn2)CC1
not listed: CAOV3 | HEK293T [2]
inactive: all other assays above

FC(F)(F)C(Cl)Br (stereo not drawn)
not listed: CAOV3 | HEK293T [2]
inactive: all other assays above

Cc1ncc(CO)c(CN)c1O
not listed: JEG-3 | OV90 | PA-1 | SKOV3 | HEK293T [2]
inactive: all other assays above

— PubChem BioAssay (NCATS)
